Reference: PubChem BioAssay (EPA / NIEHS)
Records with an inconclusive call do not appear. A structure can be active in one record and inactive in another. The source made the active and inactive calls. The calls were made as follows, unless noted: active = hit-call score of the fitted dose curve at least 0.9, where 1 is the maximum; inactive = score below 0.9.

Biological target: Steroid hormone receptor ERR1 (Homo sapiens) (UniProt P11474)
Experiment: ATG_ERRa_TRANS: Attagene TRANS-FACTORIAL HepG2 Assay for human Estrogen-Related Receptor alpha (ERRa) (AID 2282971; active = hit-call score of the fitted dose curve at least 0.9, where 1 is the maximum)
Details: HepG2 Attagene TRANS reporter, ERRa transactivation
Outline: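 Reporter transcript induction was quantified by RT-PCR and capillary electrophoresis of FAM-labelled, HpaI-cut products after 24 h treatment of HepG2 cells carrying transiently transfected GAL4-UAS reporter units and an exogenous ERRa-Gal4 fusion; activity scored as increase over DMSO.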

Chain of Steroid hormone receptor ERR1 (Homo sapiens) (P11474 whole entry, looked up): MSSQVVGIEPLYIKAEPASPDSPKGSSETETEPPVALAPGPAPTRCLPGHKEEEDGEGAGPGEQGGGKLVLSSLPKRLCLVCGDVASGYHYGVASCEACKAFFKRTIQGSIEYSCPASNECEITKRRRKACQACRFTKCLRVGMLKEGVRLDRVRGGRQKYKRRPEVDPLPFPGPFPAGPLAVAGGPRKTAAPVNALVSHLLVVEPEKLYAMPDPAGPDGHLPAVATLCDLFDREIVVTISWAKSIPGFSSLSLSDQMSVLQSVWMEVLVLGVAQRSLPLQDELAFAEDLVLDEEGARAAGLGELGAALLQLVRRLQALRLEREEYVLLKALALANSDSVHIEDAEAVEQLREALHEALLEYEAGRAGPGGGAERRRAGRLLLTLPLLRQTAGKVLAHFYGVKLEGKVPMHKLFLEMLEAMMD

outcome, inactive:
c1cnc2c(c1)ccc1cccnc12
CCC(C)c1nccnc1OC (stereo unspecified)
CC(C)C=O
CCC(=O)C=Cc1ccc(OC)cc1
CC[N+](CC)(CC)Cc1ccccc1
CCOC(=O)CN[C@@H](C(=O)N1CC[C@H]1C(=O)NCc1ccc(/C(N)=N/O)cc1)C1CCCCC1
CC(=O)CC(C)C
Cc1cc(C(=C2C=CC(=Nc3ccc(S(=O)(=O)O)cc3)C=C2)c2ccc(Nc3ccc(S(=O)(=O)O)cc3)cc2)cc(S(=O)(=O)O)c1N

Biological target: X-box-binding protein 1 (Homo sapiens) (UniProt P17861)
Sequence (P17861 whole entry, looked up): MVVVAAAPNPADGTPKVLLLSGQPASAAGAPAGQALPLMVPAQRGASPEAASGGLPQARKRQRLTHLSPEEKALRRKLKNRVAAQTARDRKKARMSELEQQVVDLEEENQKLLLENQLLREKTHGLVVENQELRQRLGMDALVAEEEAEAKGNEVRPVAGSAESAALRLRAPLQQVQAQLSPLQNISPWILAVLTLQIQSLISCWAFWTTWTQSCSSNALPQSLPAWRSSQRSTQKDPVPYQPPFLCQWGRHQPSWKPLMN
Experiment: ATG_Xbp1_CIS: Attagene CIS-FACTORIAL HepG2 Assay for human X-box Binding Protein 1 (XBP1) (AID 2282972)
Details: HepG2 XBP1 cis-element reporter, Attagene multiplex; actives raise or lower the signal
Outline: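 HepG2 cells transiently transfected with multiple cis-element reporter units report endogenous TF activity; 24 h exposure, then reporter mRNA measured by RT-PCR, 6-FAM labelling, HpaI digestion and capillary electrophoresis. Bidirectional fitting versus DMSO.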

outcome, inactive:
CC(C)(C)c1ccc(CCC=O)cc1
NC(=NCCCCCCN=C(N)/N=C(\N)Nc1ccc(Cl)cc1)/N=C(\N)Nc1ccc(Cl)cc1
c1cnc2c(c1)ccc1cccnc12
CCC(C)c1nccnc1OC (stereo unspecified)
Cc1cc(=O)oc2cc(O)ccc12
CC(C)C=O
CCOCCOCC
CCCCCCC(C)(C)C(=O)O
COCN(COC)c1nc(N(COC)COC)nc(N(COC)COC)n1
COc1cc(OC)nc(NC(=O)NS(=O)(=O)Nc2ccccc2C(=O)N(C)C)n1
CCCCCCCCC(C)=O
CCc1cccc(CC)c1NC(=O)C(=O)O
CC[N+](CC)(CC)Cc1ccccc1
Oc1cccc2c(O)cccc12
CCCCCc1ccc(O)cc1
O=C(F)C(F)(F)C(F)(F)C(F)(F)C(=O)F

AC50, active:
Nc1cc(Cl)c(-c2cc(Cl)c(N)cc2Cl)cc1Cl 11.1 µM
c1cnc2c(c1)ccc1cccnc12 158 µM
